Measurements taken from PMC11006913.
Substitutions are numbered along the chain they refer to.

Assays:
Experiment in all cases: PBM; 200 nM protein, PBS
Conditions in all cases: dsDNA, one strand shown
VENTX [1] = molecular target: T1, VENTX (Homo sapiens, UniProt O95231 78-163, R121Q)
T1 sequence: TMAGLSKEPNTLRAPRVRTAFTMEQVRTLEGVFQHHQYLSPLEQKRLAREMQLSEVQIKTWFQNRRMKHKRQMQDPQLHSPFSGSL

VENTX [2] = molecular target: T2, VENTX (Homo sapiens, UniProt O95231 78-163)
T2 sequence: T1 sequence with Q44R

VENTX [3] = molecular target: T3, VENTX (Homo sapiens, UniProt O95231 78-163, Y115F)
T3 sequence: T1 sequence with Y38F, Q44R

ALX3 [4] = molecular target: ALX3 (Homo sapiens, UniProt O95076 139-225, N203Q)
NKX2-6 [5] = molecular target: T4, NKX2-6 (Homo sapiens, UniProt A6NCS4 118-204)
T4 sequence: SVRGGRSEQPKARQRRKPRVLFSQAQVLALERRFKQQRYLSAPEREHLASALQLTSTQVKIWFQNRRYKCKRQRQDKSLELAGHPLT

ALX3 [6] = molecular target: ALX3 (Homo sapiens, UniProt O95076 139-225)
ALX3 [7] = molecular target: ALX3 (Homo sapiens, UniProt O95076 139-225, L168Q)
NKX2-6 [8] = molecular target: T5, NKX2-6 (Homo sapiens, UniProt A6NCS4 118-204, F151L)
T5 sequence: T4 sequence with F34L

ALX3 [9] = molecular target: ALX3 (Homo sapiens, UniProt O95076 139-225, L168V)
ALX3 [10] = molecular target: ALX3 (Homo sapiens, UniProt O95076 139-225, N203S)
VAX1 [11] = molecular target: VAX1 (Homo sapiens, UniProt Q5SQQ9 86-172)
VAX1 [12] = molecular target: VAX1 (Homo sapiens, UniProt Q5SQQ9 86-172, T142I)
VAX1 [13] = molecular target: VAX1 (Homo sapiens, UniProt Q5SQQ9 86-172, K157R)
HOXA2 [14] = molecular target: HOXA2 (Homo sapiens, UniProt O43364 129-215, R185T)
HOXA4 = HOXA4 (Homo sapiens, UniProt Q00056 201-287, R217L)
HOXA2 [15] = molecular target: HOXA2 (Homo sapiens, UniProt O43364 129-215, R185K)
HOXA2 [16] = molecular target: HOXA2 (Homo sapiens, UniProt O43364 129-215, Y150S)
HOXA2 [17] = molecular target: HOXA2 (Homo sapiens, UniProt O43364 129-215)
ALX1 [18] = molecular target: ALX1 (Homo sapiens, UniProt Q15699 118-204, L144V)
ALX1 [19] = molecular target: ALX1 (Homo sapiens, UniProt Q15699 118-204, L144R)
ALX1 [20] = molecular target: ALX1 (Homo sapiens, UniProt Q15699 118-204)
HOXD13 [21] = molecular target: HOXD13 (Homo sapiens, UniProt P35453 263-343, T313R)
HOXD13 [22] = molecular target: HOXD13 (Homo sapiens, UniProt P35453 263-343)
HOXD13 [23] = molecular target: HOXD13 (Homo sapiens, UniProt P35453 263-343, T313A)
HOXB6 [24] = molecular target: HOXB6 (Homo sapiens, UniProt P17509 132-218, K202E)
HOXB6 [25] = molecular target: HOXB6 (Homo sapiens, UniProt P17509 132-218)
HOXB6 (Homo sapiens, UniProt P17509 132-218), sequence (P17509 132-218): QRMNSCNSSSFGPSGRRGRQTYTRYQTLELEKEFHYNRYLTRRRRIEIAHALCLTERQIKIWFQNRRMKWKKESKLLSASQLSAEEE

VAX1 (Homo sapiens, UniProt Q5SQQ9 86-172, K157R), sequence (Q5SQQ9 86-172 K157R): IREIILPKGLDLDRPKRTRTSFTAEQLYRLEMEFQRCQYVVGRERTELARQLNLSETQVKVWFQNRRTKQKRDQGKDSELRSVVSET
ALX1 (Homo sapiens, UniProt Q15699 118-204, L144V), sequence (Q15699 118-204 L144V): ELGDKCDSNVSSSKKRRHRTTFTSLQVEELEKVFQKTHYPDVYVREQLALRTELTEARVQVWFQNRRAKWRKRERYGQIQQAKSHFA
HOXD13 (Homo sapiens, UniProt P35453 263-343, T313A), sequence (P35453 263-343 T313A): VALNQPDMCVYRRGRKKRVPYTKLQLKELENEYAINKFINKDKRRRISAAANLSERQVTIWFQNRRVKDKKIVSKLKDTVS
VAX1 (Homo sapiens, UniProt Q5SQQ9 86-172, T142I), sequence (Q5SQQ9 86-172 T142I): as the sequence (Q5SQQ9 86-172 K157R) above, with T57I, R72K counted along it
ALX3 (Homo sapiens, UniProt O95076 139-225, N203S), sequence (O95076 139-225 N203S): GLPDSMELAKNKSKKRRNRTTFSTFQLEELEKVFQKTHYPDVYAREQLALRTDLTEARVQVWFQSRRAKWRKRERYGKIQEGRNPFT
HOXA2 (Homo sapiens, UniProt O43364 129-215, R185T), sequence (O43364 129-215 R185T): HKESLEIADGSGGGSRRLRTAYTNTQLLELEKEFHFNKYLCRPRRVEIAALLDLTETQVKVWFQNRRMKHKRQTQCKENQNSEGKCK
HOXA2 (Homo sapiens, UniProt O43364 129-215, R185K), sequence (O43364 129-215 R185K): as the sequence (O43364 129-215 R185T) above, with T57K counted along it
ALX3 (Homo sapiens, UniProt O95076 139-225, N203Q), sequence (O95076 139-225 N203Q): as the sequence (O95076 139-225 N203S) above, with S65Q counted along it
ALX3 (Homo sapiens, UniProt O95076 139-225), sequence (O95076 139-225): as the sequence (O95076 139-225 N203S) above, with S65N counted along it
HOXA2 (Homo sapiens, UniProt O43364 129-215, Y150S), sequence (O43364 129-215 Y150S): as the sequence (O43364 129-215 R185T) above, with Y22S, T57R counted along it
ALX3 (Homo sapiens, UniProt O95076 139-225, L168Q), sequence (O95076 139-225 L168Q): as the sequence (O95076 139-225 N203S) above, with L30Q, S65N counted along it
HOXB6 (Homo sapiens, UniProt P17509 132-218, K202E), sequence (P17509 132-218 K202E): as the sequence (P17509 132-218) above, with K71E counted along it
ALX1 (Homo sapiens, UniProt Q15699 118-204), sequence (Q15699 118-204): as the sequence (Q15699 118-204 L144V) above, with V27L counted along it
HOXA4, sequence (Q00056 201-287 R217L): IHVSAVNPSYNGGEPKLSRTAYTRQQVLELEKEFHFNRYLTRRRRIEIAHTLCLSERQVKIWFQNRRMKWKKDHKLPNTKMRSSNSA
HOXD13 (Homo sapiens, UniProt P35453 263-343, T313R), sequence (P35453 263-343 T313R): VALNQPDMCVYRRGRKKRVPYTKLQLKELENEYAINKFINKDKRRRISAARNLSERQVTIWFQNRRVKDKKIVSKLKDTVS
ALX1 (Homo sapiens, UniProt Q15699 118-204, L144R), sequence (Q15699 118-204 L144R): as the sequence (Q15699 118-204 L144V) above, with V27R counted along it
HOXD13 (Homo sapiens, UniProt P35453 263-343), sequence (P35453 263-343): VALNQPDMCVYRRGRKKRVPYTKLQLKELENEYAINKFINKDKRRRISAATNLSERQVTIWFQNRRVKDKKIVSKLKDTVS
HOXA2 (Homo sapiens, UniProt O43364 129-215), sequence (O43364 129-215): as the sequence (O43364 129-215 R185T) above, with T57R counted along it
ALX3 (Homo sapiens, UniProt O95076 139-225, L168V), sequence (O95076 139-225 L168V): as the sequence (O95076 139-225 N203S) above, with L30V, S65N counted along it
VAX1 (Homo sapiens, UniProt Q5SQQ9 86-172), sequence (Q5SQQ9 86-172): as the sequence (Q5SQQ9 86-172 K157R) above, with R72K counted along it

## CGAGCCGC
VENTX [1]
  binding signal: 8.16 upbm affinity estimate (log intensity, higher = more binding, comparable within an allelic series)
VENTX [2]
  binding signal: 8.17 upbm affinity estimate (log intensity, higher = more binding, comparable within an allelic series)
VENTX [3]
  binding signal: 8.15 upbm affinity estimate (log intensity, higher = more binding, comparable within an allelic series)
ALX3 [4]
  binding signal: 7.74 upbm affinity estimate (log intensity, higher = more binding, comparable within an allelic series)
NKX2-6 [5]
  binding signal: 9.49 upbm affinity estimate (log intensity, higher = more binding, comparable within an allelic series)
ALX3 [6]
  binding signal: 7.82 upbm affinity estimate (log intensity, higher = more binding, comparable within an allelic series)
ALX3 [7]
  binding signal: 7.81 upbm affinity estimate (log intensity, higher = more binding, comparable within an allelic series)
NKX2-6 [8]
  binding signal: 9.16 upbm affinity estimate (log intensity, higher = more binding, comparable within an allelic series)
ALX3 [9]
  binding signal: 7.75 upbm affinity estimate (log intensity, higher = more binding, comparable within an allelic series)
ALX3 [10]
  binding signal: 7.79 upbm affinity estimate (log intensity, higher = more binding, comparable within an allelic series)

## CCCATTAG
VENTX [1]
  binding signal: 12.1 upbm affinity estimate (log intensity, higher = more binding, comparable within an allelic series)
VENTX [2]
  binding signal: 13 upbm affinity estimate (log intensity, higher = more binding, comparable within an allelic series)
VENTX [3]
  binding signal: 11.9 upbm affinity estimate (log intensity, higher = more binding, comparable within an allelic series)
VAX1 [11]
  binding signal: 12.6 upbm affinity estimate (log intensity, higher = more binding, comparable within an allelic series)
VAX1 [12]
  binding signal: 12 upbm affinity estimate (log intensity, higher = more binding, comparable within an allelic series)
VAX1 [13]
  binding signal: 12.3 upbm affinity estimate (log intensity, higher = more binding, comparable within an allelic series)

## CTCGTGGC
VENTX [1]
  binding signal: 8.11 upbm affinity estimate (log intensity, higher = more binding, comparable within an allelic series)
VENTX [2]
  binding signal: 8.09 upbm affinity estimate (log intensity, higher = more binding, comparable within an allelic series)
VENTX [3]
  binding signal: 8.12 upbm affinity estimate (log intensity, higher = more binding, comparable within an allelic series)

## CCATTAGC
VENTX [1]
  binding signal: 12.2 upbm affinity estimate (log intensity, higher = more binding, comparable within an allelic series)
VENTX [2]
  binding signal: 12.9 upbm affinity estimate (log intensity, higher = more binding, comparable within an allelic series)
VENTX [3]
  binding signal: 11.9 upbm affinity estimate (log intensity, higher = more binding, comparable within an allelic series)
HOXA2 [14]
  binding signal: 12.3 upbm affinity estimate (log intensity, higher = more binding, comparable within an allelic series)
HOXA4
  binding signal: 11.4 upbm affinity estimate (log intensity, higher = more binding, comparable within an allelic series)
HOXA2 [15]
  binding signal: 13.1 upbm affinity estimate (log intensity, higher = more binding, comparable within an allelic series)
HOXA2 [16]
  binding signal: 10.6 upbm affinity estimate (log intensity, higher = more binding, comparable within an allelic series)
HOXA2 [17]
  binding signal: 12 upbm affinity estimate (log intensity, higher = more binding, comparable within an allelic series)
VAX1 [13]
  binding signal: 12.4 upbm affinity estimate (log intensity, higher = more binding, comparable within an allelic series)

## CGTCCTCC
VENTX [1]
  binding signal: 8.1 upbm affinity estimate (log intensity, higher = more binding, comparable within an allelic series)
VENTX [2]
  binding signal: 8.19 upbm affinity estimate (log intensity, higher = more binding, comparable within an allelic series)
VENTX [3]
  binding signal: 8.16 upbm affinity estimate (log intensity, higher = more binding, comparable within an allelic series)
ALX1 [18]
  binding signal: 6.55 upbm affinity estimate (log intensity, higher = more binding, comparable within an allelic series)
ALX1 [19]
  binding signal: 6.64 upbm affinity estimate (log intensity, higher = more binding, comparable within an allelic series)
ALX1 [20]
  binding signal: 6.6 upbm affinity estimate (log intensity, higher = more binding, comparable within an allelic series)

## CGCCCGGA
VENTX [1]
  binding signal: 7.98 upbm affinity estimate (log intensity, higher = more binding, comparable within an allelic series)
VENTX [2]
  binding signal: 7.85 upbm affinity estimate (log intensity, higher = more binding, comparable within an allelic series)
VENTX [3]
  binding signal: 8.06 upbm affinity estimate (log intensity, higher = more binding, comparable within an allelic series)
HOXD13 [21]
  binding signal: 9.55 upbm affinity estimate (log intensity, higher = more binding, comparable within an allelic series)
HOXD13 [22]
  binding signal: 9.51 upbm affinity estimate (log intensity, higher = more binding, comparable within an allelic series)
HOXD13 [23]
  binding signal: 9.62 upbm affinity estimate (log intensity, higher = more binding, comparable within an allelic series)

## ATTAGTGG
VENTX [1]
  binding signal: 11.7 upbm affinity estimate (log intensity, higher = more binding, comparable within an allelic series)
VENTX [2]
  binding signal: 12.3 upbm affinity estimate (log intensity, higher = more binding, comparable within an allelic series)
VENTX [3]
  binding signal: 11.4 upbm affinity estimate (log intensity, higher = more binding, comparable within an allelic series)

## CCACGCGC
VENTX [1]
  binding signal: 8.13 upbm affinity estimate (log intensity, higher = more binding, comparable within an allelic series)
VENTX [2]
  binding signal: 8.26 upbm affinity estimate (log intensity, higher = more binding, comparable within an allelic series)
VENTX [3]
  binding signal: 8.14 upbm affinity estimate (log intensity, higher = more binding, comparable within an allelic series)
HOXB6 [24]
  binding signal: 9.05 upbm affinity estimate (log intensity, higher = more binding, comparable within an allelic series)
HOXB6 [25]
  binding signal: 8.96 upbm affinity estimate (log intensity, higher = more binding, comparable within an allelic series)
